From the supplement of paper PMC11732987, “Enantioselective OTUD7B fragment discovery through chemoproteomics screening and high-throughput optimisation” (Communications Chemistry, 2025)

How the values were obtained:
Assay in all cases: log2 ratio of Biotin-Ahx-Ub-VS probe labelling (fragment/DMSO); higher = less target engagement (more negative = stronger competition), active = hit call of the paper (q ≤ 0.05, log2 ratio ≤ -1)
Details in all cases: compound concentration: 200 uM; treatment time: 3 h
ALG13 = molecular target: T1, ALG13 (UniProt Q9NP73)
T1 sequence (whole entry): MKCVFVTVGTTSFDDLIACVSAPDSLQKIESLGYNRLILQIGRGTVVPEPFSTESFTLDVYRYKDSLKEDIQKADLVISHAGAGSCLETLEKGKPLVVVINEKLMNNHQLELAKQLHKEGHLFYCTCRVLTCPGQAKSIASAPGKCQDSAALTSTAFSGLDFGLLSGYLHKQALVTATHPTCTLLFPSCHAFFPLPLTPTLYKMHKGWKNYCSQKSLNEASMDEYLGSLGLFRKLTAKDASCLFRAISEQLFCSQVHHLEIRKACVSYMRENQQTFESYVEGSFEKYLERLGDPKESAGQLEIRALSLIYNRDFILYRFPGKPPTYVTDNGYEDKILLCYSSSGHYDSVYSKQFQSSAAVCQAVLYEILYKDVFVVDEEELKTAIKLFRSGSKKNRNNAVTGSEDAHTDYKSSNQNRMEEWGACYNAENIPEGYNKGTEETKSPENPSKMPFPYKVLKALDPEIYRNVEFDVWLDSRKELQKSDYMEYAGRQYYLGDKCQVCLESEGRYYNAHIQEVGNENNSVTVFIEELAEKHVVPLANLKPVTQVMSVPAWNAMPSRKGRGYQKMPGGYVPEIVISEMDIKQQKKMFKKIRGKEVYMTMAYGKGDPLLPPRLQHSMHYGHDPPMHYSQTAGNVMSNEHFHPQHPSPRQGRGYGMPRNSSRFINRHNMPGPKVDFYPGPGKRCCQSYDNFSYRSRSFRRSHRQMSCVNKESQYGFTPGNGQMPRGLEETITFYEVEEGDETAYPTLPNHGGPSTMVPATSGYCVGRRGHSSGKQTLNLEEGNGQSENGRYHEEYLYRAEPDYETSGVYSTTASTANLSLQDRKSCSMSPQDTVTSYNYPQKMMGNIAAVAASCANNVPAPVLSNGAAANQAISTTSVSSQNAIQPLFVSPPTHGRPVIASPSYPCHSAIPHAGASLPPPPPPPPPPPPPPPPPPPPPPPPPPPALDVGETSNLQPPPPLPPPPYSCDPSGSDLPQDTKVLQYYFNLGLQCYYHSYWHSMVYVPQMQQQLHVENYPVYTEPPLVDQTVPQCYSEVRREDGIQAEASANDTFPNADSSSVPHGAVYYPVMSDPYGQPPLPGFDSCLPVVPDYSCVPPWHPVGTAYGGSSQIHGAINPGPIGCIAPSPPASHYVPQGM
In short: (§1)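 Global-median-normalised Spectronaut label-free quantities were compared by unpaired t-test, and values are average log2 ratios of fragment over vehicle. Only proteins with ≥2 unique peptides were used. HEK293T lysate (495 µg per sample) was treated in triplicate with fragment at 200 µM or vehicle for 3 h and then with Biotin-Ahx-Ub-VS at 0.5 µM final for 1 h. Labelled DUBs were then NeutrAvidin-enriched, digested with LysC and trypsin, and run by diaPASEF LC-MS/MS.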

ATXN3 = ATXN3 (UniProt P54252)
In short: as §1

BAP1 = molecular target: T2, BAP1 (UniProt Q92560)
T2 sequence (whole entry): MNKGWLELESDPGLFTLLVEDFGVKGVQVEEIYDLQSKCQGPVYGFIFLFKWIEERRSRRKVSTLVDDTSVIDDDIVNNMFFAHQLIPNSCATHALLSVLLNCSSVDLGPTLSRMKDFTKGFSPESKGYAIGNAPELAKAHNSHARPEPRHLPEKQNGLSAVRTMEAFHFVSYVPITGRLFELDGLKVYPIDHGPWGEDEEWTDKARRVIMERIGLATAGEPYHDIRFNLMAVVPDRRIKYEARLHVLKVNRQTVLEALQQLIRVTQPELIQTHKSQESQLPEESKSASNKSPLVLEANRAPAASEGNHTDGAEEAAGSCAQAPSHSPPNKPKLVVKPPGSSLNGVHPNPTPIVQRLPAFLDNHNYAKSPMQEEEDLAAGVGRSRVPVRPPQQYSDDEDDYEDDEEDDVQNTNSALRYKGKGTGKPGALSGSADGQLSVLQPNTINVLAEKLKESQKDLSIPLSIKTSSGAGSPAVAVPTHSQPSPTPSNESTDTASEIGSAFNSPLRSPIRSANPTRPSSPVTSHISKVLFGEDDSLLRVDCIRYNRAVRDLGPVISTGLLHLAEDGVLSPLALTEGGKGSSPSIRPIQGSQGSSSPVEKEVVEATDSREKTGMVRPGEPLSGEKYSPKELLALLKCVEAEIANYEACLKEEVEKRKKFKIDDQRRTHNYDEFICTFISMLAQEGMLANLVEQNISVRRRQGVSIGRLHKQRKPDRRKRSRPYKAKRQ
In short: as §1

EIF3F = EIF3F (UniProt O00303)
In short: as §1

EIF3H = EIF3H (UniProt O15372)
In short: as §1

FAM105A = molecular target: T3, FAM105A (UniProt Q9NUU6)
T3 sequence (whole entry): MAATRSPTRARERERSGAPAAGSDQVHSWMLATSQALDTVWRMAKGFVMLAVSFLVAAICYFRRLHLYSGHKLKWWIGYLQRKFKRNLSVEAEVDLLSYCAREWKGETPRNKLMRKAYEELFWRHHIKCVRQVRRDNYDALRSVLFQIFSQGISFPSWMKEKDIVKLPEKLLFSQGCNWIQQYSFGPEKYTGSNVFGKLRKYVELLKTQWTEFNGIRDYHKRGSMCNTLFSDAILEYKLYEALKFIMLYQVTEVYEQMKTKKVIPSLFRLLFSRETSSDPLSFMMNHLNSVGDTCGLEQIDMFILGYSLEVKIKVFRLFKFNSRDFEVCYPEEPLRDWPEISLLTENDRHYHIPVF
In short: as §1

OTUB1 = OTUB1 (UniProt Q96FW1)
In short: as §1

OTUD4 = molecular target: T4, OTUD4 (UniProt Q01804)
T4 sequence (whole entry): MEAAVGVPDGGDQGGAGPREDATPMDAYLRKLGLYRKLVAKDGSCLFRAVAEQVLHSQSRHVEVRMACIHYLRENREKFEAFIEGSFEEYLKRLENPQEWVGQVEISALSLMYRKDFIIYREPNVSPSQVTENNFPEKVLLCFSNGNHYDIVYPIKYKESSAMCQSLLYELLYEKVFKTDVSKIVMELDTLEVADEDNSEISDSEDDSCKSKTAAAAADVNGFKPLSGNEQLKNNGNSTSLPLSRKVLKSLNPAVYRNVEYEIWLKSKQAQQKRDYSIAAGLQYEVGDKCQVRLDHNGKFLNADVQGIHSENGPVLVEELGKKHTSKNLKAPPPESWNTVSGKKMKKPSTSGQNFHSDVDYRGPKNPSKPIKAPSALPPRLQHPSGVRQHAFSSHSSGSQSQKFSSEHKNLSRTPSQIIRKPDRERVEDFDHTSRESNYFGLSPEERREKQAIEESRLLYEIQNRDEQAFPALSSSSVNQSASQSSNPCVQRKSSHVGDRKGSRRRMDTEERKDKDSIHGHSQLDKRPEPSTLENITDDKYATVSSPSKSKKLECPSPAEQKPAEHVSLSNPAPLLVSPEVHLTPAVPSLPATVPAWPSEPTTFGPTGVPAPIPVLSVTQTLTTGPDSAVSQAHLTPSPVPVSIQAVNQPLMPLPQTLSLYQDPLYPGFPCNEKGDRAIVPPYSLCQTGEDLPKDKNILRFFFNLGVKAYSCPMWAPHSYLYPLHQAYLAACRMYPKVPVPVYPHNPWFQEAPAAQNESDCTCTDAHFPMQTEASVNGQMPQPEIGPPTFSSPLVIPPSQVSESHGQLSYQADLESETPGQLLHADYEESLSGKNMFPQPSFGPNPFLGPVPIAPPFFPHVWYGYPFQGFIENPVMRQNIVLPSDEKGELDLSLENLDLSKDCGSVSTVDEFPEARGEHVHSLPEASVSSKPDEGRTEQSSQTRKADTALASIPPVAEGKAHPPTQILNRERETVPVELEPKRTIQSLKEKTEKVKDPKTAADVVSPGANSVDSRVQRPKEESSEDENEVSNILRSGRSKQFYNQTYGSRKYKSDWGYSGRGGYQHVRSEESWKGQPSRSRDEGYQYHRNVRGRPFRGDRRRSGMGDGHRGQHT
In short: as §1

OTUD5 = molecular target: T5, OTUD5 (UniProt Q96G74)
T5 sequence (whole entry): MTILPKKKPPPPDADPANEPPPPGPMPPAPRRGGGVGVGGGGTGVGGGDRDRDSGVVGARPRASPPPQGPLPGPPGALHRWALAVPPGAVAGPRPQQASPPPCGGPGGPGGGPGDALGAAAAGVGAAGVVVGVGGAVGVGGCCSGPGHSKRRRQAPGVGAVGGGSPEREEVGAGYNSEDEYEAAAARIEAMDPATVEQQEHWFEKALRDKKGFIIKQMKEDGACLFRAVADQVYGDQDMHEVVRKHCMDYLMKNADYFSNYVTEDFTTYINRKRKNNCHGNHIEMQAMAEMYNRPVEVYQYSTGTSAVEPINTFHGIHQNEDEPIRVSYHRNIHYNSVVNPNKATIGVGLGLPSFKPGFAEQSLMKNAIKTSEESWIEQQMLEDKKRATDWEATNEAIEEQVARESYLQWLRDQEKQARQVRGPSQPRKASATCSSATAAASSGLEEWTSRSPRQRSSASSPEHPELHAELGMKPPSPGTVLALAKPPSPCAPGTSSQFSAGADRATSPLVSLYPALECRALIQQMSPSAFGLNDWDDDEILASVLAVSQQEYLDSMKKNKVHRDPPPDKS
In short: as §1

Measured: log2 ratio of Biotin-Ahx-Ub-VS probe labelling

Sequence of EIF3H (O15372 whole entry): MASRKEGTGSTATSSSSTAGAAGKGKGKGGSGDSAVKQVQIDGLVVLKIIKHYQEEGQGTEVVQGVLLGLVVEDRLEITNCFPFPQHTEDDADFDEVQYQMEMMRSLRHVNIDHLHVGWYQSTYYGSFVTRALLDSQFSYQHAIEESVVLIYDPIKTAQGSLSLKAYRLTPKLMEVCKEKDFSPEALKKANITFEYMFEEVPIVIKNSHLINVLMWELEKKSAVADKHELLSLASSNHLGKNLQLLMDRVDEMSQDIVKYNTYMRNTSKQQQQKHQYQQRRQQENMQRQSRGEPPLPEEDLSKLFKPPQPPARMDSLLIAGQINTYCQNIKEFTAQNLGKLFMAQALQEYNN
Sequence of EIF3F (O00303 whole entry): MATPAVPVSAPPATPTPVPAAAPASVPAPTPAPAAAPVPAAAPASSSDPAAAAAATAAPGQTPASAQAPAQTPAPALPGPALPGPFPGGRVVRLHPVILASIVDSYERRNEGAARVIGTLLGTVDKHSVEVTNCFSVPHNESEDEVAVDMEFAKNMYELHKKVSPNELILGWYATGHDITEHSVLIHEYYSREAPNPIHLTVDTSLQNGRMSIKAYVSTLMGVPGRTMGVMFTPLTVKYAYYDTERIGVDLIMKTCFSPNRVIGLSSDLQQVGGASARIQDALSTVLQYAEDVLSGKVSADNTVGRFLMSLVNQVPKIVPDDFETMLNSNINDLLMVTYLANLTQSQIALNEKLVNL
Sequence of OTUB1 (Q96FW1 whole entry): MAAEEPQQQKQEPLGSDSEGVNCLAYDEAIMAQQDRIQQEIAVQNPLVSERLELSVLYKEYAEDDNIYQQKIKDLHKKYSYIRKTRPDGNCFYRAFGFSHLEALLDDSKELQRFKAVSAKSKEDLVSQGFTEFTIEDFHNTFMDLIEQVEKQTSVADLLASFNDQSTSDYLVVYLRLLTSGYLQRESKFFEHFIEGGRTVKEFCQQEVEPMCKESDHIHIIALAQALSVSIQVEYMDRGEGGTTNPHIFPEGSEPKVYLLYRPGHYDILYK
Sequence of ATXN3 (P54252 whole entry): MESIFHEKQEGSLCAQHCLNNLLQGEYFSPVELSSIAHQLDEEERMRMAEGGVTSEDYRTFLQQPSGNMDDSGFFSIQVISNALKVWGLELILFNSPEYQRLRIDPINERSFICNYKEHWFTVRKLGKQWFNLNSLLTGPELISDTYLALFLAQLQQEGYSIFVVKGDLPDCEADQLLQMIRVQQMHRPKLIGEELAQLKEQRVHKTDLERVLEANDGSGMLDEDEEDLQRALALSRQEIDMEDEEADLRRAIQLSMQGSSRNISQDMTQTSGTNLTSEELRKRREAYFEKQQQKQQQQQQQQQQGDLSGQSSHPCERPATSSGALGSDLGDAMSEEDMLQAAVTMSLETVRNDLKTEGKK

O=C(CCl)N1CCC(O)(Cc2ccc(F)cc2)C1 (centres undefined)
inactive: ALG13 -0.581 | ATXN3 -0.456 | BAP1 -0.845 | EIF3F -0.133 | EIF3H -0.189 | FAM105A -0.0755 | OTUB1 -0.0952 | OTUD4 -0.135 | OTUD5 -0.233
